Screening results deposited in PubChem BioAssay by National Center for Advancing Translational Sciences (NCATS).
An excerpt weighted towards active compounds, which were near 21% of everything screened.
D3 ag: qHTS of D3 Dopamine Receptor Agonist: qHTS. D3R DiscoveRx beta-arrestin cells, luminescence, 90 min. AID 652048, 2013. D(3) dopamine receptor (Homo sapiens), P35462. 0.58% of 410,000 active. max activation, %; in the data active means max activation above about 30%; further: 0% is about no effect
Target sequence (P35462 whole entry, looked up): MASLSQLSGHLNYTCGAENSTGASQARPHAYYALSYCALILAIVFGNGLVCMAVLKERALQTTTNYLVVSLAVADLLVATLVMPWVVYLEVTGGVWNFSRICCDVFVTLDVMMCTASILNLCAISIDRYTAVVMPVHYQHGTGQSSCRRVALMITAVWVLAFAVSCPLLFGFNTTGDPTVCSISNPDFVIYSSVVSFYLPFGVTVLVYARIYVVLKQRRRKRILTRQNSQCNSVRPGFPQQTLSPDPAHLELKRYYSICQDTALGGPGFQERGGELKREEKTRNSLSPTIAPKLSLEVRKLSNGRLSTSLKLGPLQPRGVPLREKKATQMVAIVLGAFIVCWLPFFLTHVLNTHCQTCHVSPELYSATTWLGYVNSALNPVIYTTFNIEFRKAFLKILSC
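Agonist mode: compounds and dopamine controls were applied to plated cells for 90 min at 37 degrees C after an overnight attachment at 1500 cells/well. Luminescent read-out followed 30 - 60 minutes at room temperature with DiscoveRx detection reagent.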
DT40 TDP1 no CPT: qHTS for Inhibitors of human tyrosyl-DNA phosphodiesterase 1 (TDP1): qHTS in cells in absence of CPT; DT40 Tdp1-/- hTDP1 cells, no CPT, ATP luminescence, 48 h; 15% of 420,000 active; Potency, µM (top dose mostly 46.2 µM), for inactives: at the top dose activity change, negative = growth inhibition, usual class: inhibitors; further: potency means the concentration at half of the fitted maximal effect; on the % scale 0 is the no-effect control and ±100 the full control effect; nearly all actives have a fitted effect of over 55% in size
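Chicken DT40 Tdp1-/- cells stably complemented with human TDP1 were seeded at 400 cells/well with DMSO in place of 20 nM camptothecin. After compound pinning, cells grew at least 48 hr at 37 °C; viability read by CellTiter-Glo luminescence.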
IL1B secr inh: qHTS for Inhibitors of Inflammasome Signaling: IL-1-beta AlphaLISA Primary Screen; AID 743279, 2014; THP-1 LPS/ATP IL-1B secretion, AlphaLISA, 16 h; active compounds read low; activity change, % at 57.5 µM; 4.7% of 360,000 active; in the data active means activity change below about -50%; inconclusive means mostly about -30% to -49%; further: on the % scale 0 is the no-effect control and ±100 the full control effect
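Secreted IL-1B measured by AlphaLISA bead assay after 16 h compound exposure of THP-1 cells; compounds (final up to 57.5 uM) added 1 h before LPS (250 ng/mL) and ATP (1.25 mM) stimulation; lower signal means less secretion.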
DRD3 antagonist: qHTS of D3 Dopamine Receptor Antagonist: qHTS; D(3) dopamine receptor (Homo sapiens), P35462; D3R cells, DiscoveRx beta-arrestin luminescence, antagonist mode; active compounds read low; max response, negative = inhibition, %; 2.5% of 360,000 active; in the data active means max response below about -50%; inconclusive means no clear call, values can overlap the other calls; further: on the % scale 0 is the no-effect control and ±100 the full control effect
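Cells expressing the human receptor were seeded at 1500 cells/well, incubated overnight at 37 degrees C in 5% CO2, then exposed to library compounds with dopamine controls for 90 minutes at 37 degrees C before luminescent detection.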
DT40 TDP1 CPT: qHTS for Inhibitors of human tyrosyl-DNA phosphodiesterase 1 (TDP1): qHTS in cells in presence of CPT; chicken DT40 Tdp1-/-;hTDP1 cells + 20 nM CPT, ATP luminescence, 48 h; Potency, µM (series often up to 46.2 µM), for inactives: top-dose activity change, negative = growth inhibition, most hits filed as inhibitors; 12% of 420,000 active; AID 686979, 2013; further: potency means the concentration at half of the fitted maximal effect; on the % scale 0 is the no-effect control and ±100 the full control effect; nearly all actives have a fitted effect of over 55% in size
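Cell growth measured by CellTiter-Glo luminescence after a minimum 48 h, 37 C compound exposure with 20 nM CPT in Tdp1-knockout DT40 cells stably expressing hTDP1, seeded 400/well; qHTS titration format.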
ClpP mod: qHTS Assay for Activators of ClpP. ATP-dependent Clp protease proteolytic subunit (Bacillus subtilis (strain 168)), P80244. purified B. subtilis ClpP, FRET peptide cleavage, 20 min. Potency, µM (highest dose often 57.5 µM), for the others: top-dose activity change, negative = active. 1.9% of 340,000 active; active means well fitted falling curve with a large enough effect; inconclusive means small, poorly fitted or top-dose-only effect; inactive means no such curve, though single readings can be large or run the other way; further: potency means the concentration at half of the fitted maximal effect; the source files actives as falling curves though it sought activators and does not explain the sign; nearly all actives have a fitted effect of over 65% in size
Target sequence (P80244 whole entry, looked up): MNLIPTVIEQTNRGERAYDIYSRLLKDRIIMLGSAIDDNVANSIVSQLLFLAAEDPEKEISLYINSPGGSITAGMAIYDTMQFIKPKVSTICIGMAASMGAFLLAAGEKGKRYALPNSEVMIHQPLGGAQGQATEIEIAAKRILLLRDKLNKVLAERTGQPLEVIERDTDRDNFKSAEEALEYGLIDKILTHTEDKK
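ClpP 10 microg/mL final, pH 8 Tris/KCl buffer with BSA, glycerol, Tween-20; compound pinned in; FRET-FV substrate; RT 20 min; Ex320/Em430; ΔFRET vs ADEP 5.8 microM, DMSO, no enzyme.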
Numbers without * were called inactive; ? = inconclusive; · = no result given. Unless noted, the call rests on the fitted dose curve; in most records, active means well fitted inhibition curve with a large enough effect; inconclusive means small, poorly fitted or top-dose-only effect; inactive means flat fitted curve, though single readings scatter.

SMILES	D3 ag	DT40 TDP1 no CPT	IL1B secr inh	DRD3 antagonist	DT40 TDP1 CPT	ClpP mod
COCCN(C(=O)c1ccc(-c2ccc([N+](=O)[O-])cc2)o1)c1c(N)n(CC(C)C)c(=O)[nH]c1=O	-22	-13%	3	3	-2%	1%
COc1cc(/C(C#N)=C/c2ccccc2)c([N+](=O)[O-])cc1OC	1	?	-83*	-25	-25%	1%
COC(=O)c1ccc(/C=C2/SC(=S)N(CCCC(=O)Nc3ccc(O)cc3)C2=O)cc1	-12	13µM*	?	19	?	-2%
Cc1ccc2c(c1)c(=O)c1c3n2CCN(C(=O)CCl)C3CC1 (stereo unspecified)	5	16µM*	-15	-5	26µM*	-11%
OCCCCCNc1ncnc2ccccc12	14	7.3µM*	46	56	8.2µM*	-7%
O=C(CSc1nc2ccc([N+](=O)[O-])cc2[nH]1)NC1CCCCC1	2	26µM*	0	-14	?	-1%
CCOC(=O)C1(C)/C(=N/Nc2ccc(Cl)cc2)C(=O)C(=O)N1c1ccccc1 (stereo unspecified)	-5	-7%	28	?	-28%	0%
COc1ccc(-n2c(=O)c(-c3cccs3)nc3cnc(OC)nc32)cc1	·	?	·	·	-79%	·
CC(C)CC(C(=O)OCC(=O)c1c(N)n(C)c(=O)n(C)c1=O)N1C(=O)C2CC=CCC2C1=O (stereo unspecified)	-4	?	16	-6	?	-1%
Cc1ccccc1OCC(O)COc1ccccc1C	-11	21µM*	0	-21	?	·
CC(C)Nc1cccnc1N1CCN(C(=O)c2cc3cc(NS(C)(=O)=O)ccc3[nH]2)CC1	0	?	·	·	?	·
Cc1ccc(C(=O)Nc2nc(=O)n(C(=O)c3ccccc3C)s2)cc1	1	13µM*	-65*	-8	12µM*	0%
Cc1ccc(S(=O)(=O)N2CCCCC2)cc1C(=O)NCCc1ccccc1	2	?	-13	6	-7%	-1%
CCn1cc2nc(SCC(=O)Nc3cc(OC)ccc3OC)n(Cc3ccc(Cl)cc3)c(=O)c2n1	-6	8.2µM*	·	·	12µM*	-1%
COc1ccc(CCNC(=O)Cn2c(-c3ccc(F)cc3)cc(C(C)=O)c2C)cc1OC	-7	21µM*	·	·	26µM*	1%
O=C(CNS(=O)(=O)c1ccccc1)N/N=C/c1ccccc1[N+](=O)[O-]	12	-22%	7	-13	-22%	·
O=c1c2ccccc2cnn1CCOc1cccc(Br)c1	-12	?	6	0	0%	-4%
Cc1ccc(C)c(OCC(=O)O/N=C(\N)c2ccccn2)c1	-5	-13%	-19	?	3%	2%
Cc1cc(C)c2cccc(N)c2n1	-6	-5%	22	15	-5%	·
Cc1nc2ccc(S(=O)(=O)NC(C(=O)N3CCCC3)C(C)C)cc2s1 (stereo unspecified)	0	-26%	8	23	?	-4%
Cc1cccc(N2CCN(C(=O)C3CCN(S(=O)(=O)c4cccc5cccnc45)CC3)CC2C)c1 (stereo unspecified)	8	18µM*	-2	15	13µM*	-2%
CN(C)c1ccc(/C=C/c2ncnc3ccccc23)cc1	·	16µM*	·	·	?	1%
CCc1ccc(NC(=O)Nc2ccsc2C(=O)OC)cc1	5	-14%	-13	0	-18%	-15%
Cc1ccc(NC2=C/C(=N\S(=O)(=O)c3cccs3)c3ccccc3C2=O)c(C)c1	-22	2.6µM*	-97*	-91*	2.6µM*	-1%
Cc1c(Br)c([N+](=O)[O-])nn1CC(=O)N1CCc2ccccc21	-15	1%	-8	-16	4%	·
SMILES	D3 ag	DT40 TDP1 no CPT	IL1B secr inh	DRD3 antagonist	DT40 TDP1 CPT	ClpP mod
CCOC(=O)CSc1nc2ccc(NC(=O)c3ccc(F)cc3)cc2s1	1	-27%	·	·	-3%	4%
O=C1C=CC(=O)N1c1ccccn1	5	?	-2	-13	?	·
C=CCn1c(=O)/c(=C/c2cc(OC)c(OC)c(OC)c2)s/c1=C(/C#N)c1nc2ccccc2n1C	7	18µM*	19	-51*	23µM*	0%
CN(CC(=O)Nc1ccccc1Cl)C(=O)c1cc(C2CC2)nn1-c1ccccc1	3	?	-21	41	?	0%
CC(C)C(=O)NC(=S)Nc1ccc(S(=O)(=O)Nc2ccccc2)cc1	-5	-29%	1	-7	-18%	1%
COc1ccc(S(=O)(=O)Cc2ccc(C(=O)NCc3ccccc3OC)o2)cc1	-1	-24%	-8	-3	21µM*	-2%
Cc1cc(Cl)ccc1OCC(=O)OC(C)C(=O)N(C)C (stereo unspecified)	2	-13%	11	8	-23%	1%
COc1ccc(CC2(CO)CCN(Cc3ccc4c(c3)CCO4)CC2)cc1	-28	-28%	?	?	-13%	·
Cc1cccc(N=[N+]([O-])c2cccc(C)n2)n1	4	-22%	22	0	-12%	-1%
COc1ccc(OC)c(CCNC(=O)c2nc(-c3ccc(Cl)cc3)n3c2CCCCC3)c1	7	9.2µM*	·	·	10µM*	-8%
Cc1cc2c(cc3c(SCc4ccc(Cl)cc4)nnc(C)n32)o1	8	?	·	·	?	-9%
Cc1cccc(Cn2c(-c3ccc[nH]c3=O)nc3ccccc32)c1	-3	21µM*	-11	-16	?	5%
N#CC1CC(c2ccccc2)Nc2cc(Cl)ccc2N1 (stereo unspecified)	2	10µM*	1	-4	16µM*	4%
CC(c1ccccc1)N1C(=O)/C(=C/c2ccncc2)SC1=S (stereo unspecified)	0	23µM*	-50*	-16	?	-1%
CCN1CCN(c2cc(C)c3cc(NC(=S)NCCN(C)C)ccc3n2)CC1	-11	21µM*	-52*	-13	?	3%
O=C(Nc1cc(-c2ccccc2)cs1)c1ccco1	2	15µM*	-29	6	?	·
CC(C)CNS(=O)(=O)c1ccc(NC(=O)Cn2nc(-c3ccc(F)cc3)ccc2=O)cc1	-19	?	?	?	?	28µM*
COc1ccc(-c2noc(CCC(=O)Nc3cc(Cl)c(OC)cc3OC)n2)cc1	0	18µM*	-4	64	?	-2%
O=C1/C(=C\c2ccccc2)CCC/C1=C/c1ccccc1	-13	18µM*	-25	2	21µM*	1%
